Data published in PubChem BioAssay (NCI).
This is part of a sample that, as a whole, favours compounds with a hit. Of some 83,000 tested, about 20% had one in any assay.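 Method: cells in 96-well plates; compound added at one concentration; 48 h incubation; percent growth measured; values under 10 scored active.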 Values without a mark were called inactive. Active and inactive are the calls of the source.

System: OVCAR-4 ovarian
Assay: NCI-60 one-dose screen, 48 h (100 = growth as untreated, 0 = no growth, -100 = all killed)
Conditions: 10 µM unless noted

| Structure (SMILES) | growth |
| --- | --- |
| O=c1ccn(-c2ncnc3nc[nH]c23)cc1 | 93.3% |
| CCN(CC)c1ccc(CNc2ccnc3ccccc23)cc1 | 17.1% |
| COc1ccc(CN2CCc3c(Sc4ccccc4)nc(N)nc3C2=O)c(OC)c1 | 44.3% |
| COc1ccc(/C=C\c2cc(OC)c(OC)c(OC)c2)cc1OC(=O)c1cccc(Cn2cc(CCOC(=O)c3cccc(Cn4nnc5c4C(=O)c4ccccc4C5=O)c3)nn2)c1 | 31.6% |
| CCCCN(CCCC)C(=O)CC | 108% |
| O=C1Nc2ccc3c(c2/C1=C\c1cc2c(cc1Br)OCO2)OCO3 | -45.5% (active) |
| O=C1/C(=C/c2ccccc2)CN(C(=O)CCN2CCC(=NO)CC2)C/C1=C\c1ccccc1 | 15.3% |
| COc1ccc2c(c1)[nH]c(=O)c1c3cc(OC)ccc3cn21 | 46.1% |
| COc1ccc(Nc2nc(N)nc3c2CCN(Cc2ccc(OC)cc2OC)C3=O)cc1 | 91.2% |
| Cn1ccc(=O)c(S(N)(=O)=O)c1 | 95.8% |
| Cc1cc(N/N=C/c2nc(-c3ccccc3)oc2C)c2cc(Br)ccc2n1 | 1.21% (active) |
| C=C1CCC2C3(C)COC(c4c(OC)cccc4OC)OC3CCC2(C)C1C/C=C1/C(=O)OCC1O (stereo not drawn) | 41.3% |
| COC(=O)c1cc2cc(-c3ccc(OC)cc3)cnc2[nH]1 | 30.2% |
| Cc1ccc(S(=O)(=O)n2cc(C(=O)C(=O)N3CCOCC3)c3ccccc32)cc1 | 89.1% |
| COc1ccc(-c2nc(/C=N/Nc3cc(C)nc4ccc(Cl)cc34)c(C)o2)cc1 | -95.3% (active) |
| O=C1c2ccccc2-c2ccccc2C1(Cl)Cl | -98.6% (active) |
| COc1ccc(-c2cn(-c3cccc(C(=O)/C=C/c4cc(OC)c(OC)c(OC)c4)c3)c(=O)[nH]2)cc1OC | 85.7% |

| Structure (SMILES) | growth |
| --- | --- |
| CCCCCCCCCCCCNC(=O)[C@H]1CSC(c2ccsc2)N1 (stereo partly drawn) | -84.6% (active) |
| COc1cc(C2NN=C3c4ccccc4CCC32)cc(OC)c1OC (stereo not drawn) | 71.1% |
| O=C(N/N=C/C=C\c1ccccc1)C(=O)N/N=C/C=C/c1ccccc1 | 112% |
| CN1CCN(Cc2ccc(NC(=O)c3cncc(C#Cc4cnc(N)c5ccncc45)c3)cc2C(F)(F)F)CC1 | 25.5% |
| N=C(N)c1ccc(-c2ccc(-c3ccc4ccccc4c3)s2)cc1 | 100% |
| COc1cc(/C=C/C(=O)c2cccc(-n3cc(-c4cc(OC)c(OC)c(OC)c4)[nH]c3=O)c2)cc(OC)c1OC | 23.2% |
| N=C(N)c1ccc(-c2ccc(-c3ccc(-c4cccs4)s3)s2)cc1 | 90.7% |
| COc1ccc(-c2ccc(-c3ccc(C(=N)N)s3)s2)cc1Cl | 72.5% |
| N=C(N)c1ccc(-c2cc(Cl)cc(Cl)c2)cn1 | 97.1% |
| Cc1nc2ncccc2nc1Nc1ccc(S(=O)(=O)Nc2cncs2)cc1 | 98.6% |
| Cc1nc2ncccc2nc1Nc1ccc(S(=O)(=O)Nc2ccccn2)cc1 | 102% |
| NC(=S)N/N=C1\CCCC(C(F)(F)F)C1 (stereo not drawn) | 97.7% |
| CCC(=O)Oc1ccc(/C(=C(/C)Cc2cccc(OC)c2)c2ccc(OCCN(C)C)cc2)cc1 | 87.3% |
| COC1=C(OC)C(=O)C(CCCCCCCCCC[P+](c2ccccc2)(c2ccccc2)c2ccccc2)=C(C)C1=O | 2.19% (active) |
| O=C(CN1CCN(c2cc3c(cc2F)c(=O)c(C(=O)N/N=C/c2ccccc2O)cn3C2CC2)CC1)N/N=C\c1ccccc1O | 19.8% |
| COc1ccc(-c2ccc(-c3ccc(C(=N)N)cn3)s2)cc1OC | 96.1% |
